# Test results as given in PubChem BioAssay (Tox21).
# Inconclusive results are not listed. Where a call stands in place of a potency, no number is given. Calls of active or inactive are those of the source. Calls come from the whole dose curve; as a rule, active = well fitted cell-killing curve with a large enough effect in the repeat runs; inconclusive = weak or mixed curves, or effect the other way; inactive = no such curve, though single readings can be large or run the other way.
# Test: qHTS assay to identify small molecule antagonists of the progesterone receptor (PR) signaling pathway - cell viability counter screen (AID 1346798); note: nearly all actives have a fitted effect of over 50% in size
# Conditions: PR-UAS-bla HEK293T viability, CellTiter-Glo luminescence, 16 h; series mostly up to 42.5 µM
# Source text: National Center for Advancing Translational Sciences [NCATS]
# NIH Chemical Genomics Center [NCGC]
# U.S. Environmental Protection Agency [EPA]
# National Institutes of Environmental Health Sciences [NIEHS]
# National Toxicology Program [NTP]
# U.S. Food and Drug Administration [FDA]
# Progesterone receptor (PR), a nuclear hormone receptor, plays an important role in development, metabolic homeostasis and reproduction. It is activated by the steroid hormone progesterone. Endocrine disrupting chemicals (EDCs) and their interactions with steroid hormone receptors like PR causes disruption of normal endocrine function. To identify the compounds that inhibit PR signaling, a PR-UAS-bla GripTite cell line i.e. PR-UAS-bla HEK293T (Invitrogen, Carlsbad, CA, USA) containing a beta-lactamase reporter gene under the control of an UAS response element was used to screen Tox21 10K compound library. The cytotoxicity of the Tox21 compound library against the PR-bla cell line was tested in parallel by measuring the cell viability using CellTiter-Glo assay in the same wells.
# Tox21 Assay Protocol Summary:
# PR-UAS-bla HEK293T cells were dispensed at 3,000 cells/4 uL of assay medium containing 2% charcoal stripped FBS per well into black wall/clear-bottom 1536-well plates using a Multidrop Combi (ThermoFisher Scientific, Waltham, MA) dispenser. After the assay plates were incubated at a 37C and 5% CO2 for 4 hr, 23 nL of compounds dissolved in DMSO, positive controls or DMSO only was transferred to the assay plate by a Pintool station (Kalypsys, San Diego, CA), followed by addition of 1 uL of R5020 in assay medium using a Flying Reagent Dispenser (FRD, Aurora Discovery, San Diego, CA). The plates were incubated at 37C and 5% CO2 for 16 hr. Then 1 uL of LiveBLAzer B/G FRET substrate was added using a Flying Reagent Dispenser, the plates were incubated at room temperature for 2 hours, and fluorescence intensity was measured by an Envision plate reader (PerkinElmer, Shelton, CT). For cell viability readout that measures cytotoxicity, 4 uL/well of CellTiter-Glo reagent was added into the assay plates using a FRD. After 30 min incubation at room temperature, the luminescence intensity in the plates was measured using a ViewLux (PerkinElmer) plate reader.
# Potency is the fitted concentration of half-maximal effect.
row,SMILES,Potency
1,NC/C=C/C(=O)O,inactive
2,O=[N+]([O-])c1nccn1CO[C@@H](CO)[C@H](O)CO,inactive
3,CCOc1ccc(OCC)c(Cl)c1,inactive
4,CCCCCCCCCCCCCCCCOP(=O)([O-])OCC[N+](C)(C)C,inactive
5,Cc1cc2nc(N)sc2cc1C,inactive
6,C=CCc1cc(OC)c(O)c(C(=O)NCCO)c1,inactive
7,CCC/C=C/CO,inactive
8,CCCCCOc1ccc(C2SC(=O)NC2=O)cc1OCC (stereo not given),inactive
9,FC(F)(F)c1ccccc1,inactive
10,CCOC(=O)c1ccccc1O,inactive
11,COc1ccccc1OCC(O)COC(N)=O (stereo not given),inactive
12,Cc1ccc(C(C)C)cc1O,inactive
13,O=C(O)c1cccc(Cl)c1Cl,inactive
14,C=Cc1ccccc1,inactive
15,CC1CN(c2ccccc2)NC1=O (stereo not given),inactive
16,Cc1ccc(C=O)s1,inactive
17,CC(C)CCCCCCc1ccc(OCCOCCO)cc1,inactive
18,C=O,inactive
19,CCN(O)CC,inactive
20,CC(C)Nc1nc(N)nc(Cl)n1,inactive

row,SMILES,Potency
1,Cc1nc(N)nc(N)c1-c1ccc(Cl)c(Cl)c1,inactive
2,c1ccc(CN(CC2=NCCN2)c2ccccc2)cc1,inactive
3,NCCC(O)(P(=O)(O)O)P(=O)(O)O,inactive
4,CC(Oc1c(Cl)cccc1Cl)C1=NCCN1 (stereo not given),29.8 µM (active)
5,C[C@@H]1CN(c2c(F)c(F)c3c(=O)c(C(=O)O)cn(C4CC4)c3c2F)C[C@H](C)N1,inactive
6,Oc1ccccc1F,inactive
7,CC1(C)C(=O)N(Cl)C(=O)N1Br,inactive
8,CCC(=O)Nc1ccc(O)cc1,inactive
9,O=C1CCCCC1C1CCCCC1 (stereo not given),inactive
10,CC(C)(C)C1CCCCC1=O (stereo not given),inactive
11,COc1cc(C)ccc1C(C)C,inactive
12,Cc1ccc([N+](=O)[O-])cc1Cl,inactive
13,N#CSCC(=O)O,inactive
14,CN1CCN(C2=Nc3ccccc3Oc3ccc(Cl)cc32)CC1,inactive
15,O=C1N(c2ccccc2)c2ccccc2C1(Cc1ccncc1)Cc1ccncc1,inactive
16,CC(C)(C)c1cccc(O)c1,inactive
17,CCCCCCn1c(=O)c2c(ncn2C)n(C)c1=O,inactive
18,CCOc1ccc2nc(N)sc2c1,inactive
19,CC(C)CC(=O)OCc1ccccc1,inactive
20,C[C@@H]1CN(c2c(F)c(N)c3c(=O)c(C(=O)O)cn(C4CC4)c3c2F)C[C@H](C)N1,inactive
